The values that follow come from PubChem BioAssay.

The nature of the assay: small molecules captured by biotinylated probe aFGF10 – biochemical, small-molecule microarray, fluorescence 635/667, stem cell growth factor project, primary screen (AID 1071).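 Further: score merges 667 nm spot intensity and signal to noise from triplicate slides.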 The following applies: higher = more signal.
`C#CCCCON=C1[C@H]2CCn3c(=O)n(C)c(=O)n3[C@H]2[C@H](O)[C@@H]2O[C@H]12` showed a composite z-score of 0.382.
Regarding `CCCCC#C[C@@H]1C=C[C@H](OC(C)=O)[C@@H](COC(C)=O)O1`, the composite z-score was determined as 0.319.
As for `CO[C@@H]1COC(=O)[C@@H](C)COC(=O)[C@@H](C)NC(=O)CC=C[C@@H]1C`, the figure is 0.231; as for `Cc1ccc(S(=O)(=O)OC[C@H]2CN3[C@H](c4ccc(Br)cc4)[C@@H](C)CC[C@H]3C(=O)O2)cc1`, 0.255.
The value for `COc1ccc(COC(=O)NN=C2C[C@@H](O)[C@@H](O)[C@@H]3[C@@H]4C(=O)N(c5cccc(Oc6ccccc6)c5)C(=O)[C@@H]4CC[C@@H]23)cc1` was -0.135.
As for `O=C1C2=CC[C@H]3C(=O)N(c4cccc(Oc5ccccc5)c4)C(=O)[C@H]3[C@H]2[C@H](O)[C@@H]2O[C@H]12`, the figure is 0.258; as for `CC(CCN1CCCCc2nc(C)c(C)cc21)=NO[C@H](C)c1cn([C@H](CO)Cc2ccccc2)nn1`, 0.205.
On to `CO[C@@H]1COC(=O)[C@H](CCSC)NC(=O)CC=C[C@@H](C)COC(=O)CCC[C@H]1C`, for which the composite z-score amounted to 0.114.
As to `CC(CCN1CCCc2nc(C)c(C)cc21)=NO[C@@H](C)c1cc(-c2c(C)cc(C)cc2C)no1`, the composite z-score was 0.338.
Compound `CO[C@@H]1COC(=O)[C@@H](C)NC(=O)CC=C[C@@H](C)[C@H](NS(=O)(=O)c2ccc(C)cc2)COC(=O)[C@H](C)NC(=O)CC=C[C@H]1C` had a composite z-score of 0.189.
Take `CCN1C(=O)[C@H]2[C@H]3[C@H](O)[C@H](O)CC(=NOC[C@H]4O[C@H](c5ccccc5)C=C[C@@H]4Oc4ccc(OC)cc4)[C@@H]3CC[C@H]2C1=O`: the composite z-score was determined as 0.999.
